Calls of active or inactive are those of the source. The calls were made as follows: active = hit-call score of the fitted dose curve at least 0.9, where 1 is the maximum; inactive = score below 0.9.
What was measured:
[1] = read-out: Monocyte Chemoattractant Protein-1 (MCP1), CCL2 (gene 6347); assay: BSK_LPS_MCP1: BioMAP Diversity Plus: LPS Assay for Monocyte Chemoattractant Protein-1 (MCP1) Biomarker Activity (AID 2283081); settings: primary human HUVEC with PBMC; actives raise or lower the signal
How it was run: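 Secreted MCP-1 read by ELISA at 24 h post-dosing in an LPS-activated co-culture of endothelial cells with peripheral blood mononuclear cells. Fits run in both directions, DMSO as baseline; parallel SRB staining tracks overt cytotoxicity.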

[2] = BSK_LPS_PGE2: BioMAP Diversity Plus: LPS Assay for Prostaglandin E2 (PGE2) Biomarker Activity (AID 2283082); settings: primary human HUVEC with PBMC; actives raise or lower the signal;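 as to AC50: secreted prostaglandin E2 measured by ELISA in LPS-stimulated co-culture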
How it was run: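 Primary human endothelial cells and blood mononuclear cells, co-cultured with LPS, receive test chemical; PGE2 ELISA follows at 24 h, with SRB-stained parallel cultures flagging cytotoxicity.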

[3] = read-out: Macrophage colony-stimulating factor (MCSF), CSF1 (gene 1435); assay: BSK_LPS_MCSF: BioMAP Diversity Plus: LPS Assay for Macrophage colony-stimulating factor (MCSF) Biomarker Activity (AID 2283083); settings: primary human HUVEC with PBMC; actives raise or lower the signal
How it was run: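 Bidirectional fitting against DMSO was applied to M-CSF levels read by ELISA at 24 h post-dose. The system pairs human umbilical vein endothelium with peripheral blood mononuclear cells; parallel SRB staining tracked cytotoxicity.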

[4] = read-out: Tissue Factor, F3 (gene 2152); assay: BSK_LPS_TissueFactor: BioMAP Diversity Plus: LPS Assay for Tissue Factor Biomarker Activity (AID 2283084); settings: primary human HUVEC with PBMC; actives raise or lower the signal
How it was run: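 Compound was added to an endothelial cell/PBMC co-culture, and after 24 h tissue factor (CD142) was read by ELISA. Gain or loss of signal was fitted against a DMSO baseline, and parallel SRB staining (560 nm) tracked overt cytotoxicity.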

[5] = read-out: Tumor necrosis factor (Homo sapiens) (UniProt P01375); assay: BSK_LPS_TNFa: BioMAP Diversity Plus: LPS Assay for Tumour Necrosis Factor alpha (TNFa) Biomarker Activity (AID 2283085); settings: primary human HUVEC with PBMC; actives raise or lower the signal;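 as to AC50: TNFa protein level quantified by ELISA in the co-culture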
How it was run: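 ELISA-based TNFa endpoint in a human endothelial–PBMC co-culture sampled 24 h post-exposure. Curves were fitted in both directions using DMSO as baseline of activity.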

[6] = read-out: Vascular cell adhesion molecule 1 (VCAM1), VCAM1 (gene 7412); assay: BSK_LPS_VCAM1: BioMAP Diversity Plus: LPS Assay for Vascular cell adhesion molecule 1 (VCAM1) Biomarker Activity (AID 2283086); settings: primary human HUVEC with PBMC; actives raise or lower the signal
How it was run: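 Measured by ELISA: VCAM-1 in LPS-activated HUVEC/PBMC co-cultures 24 h after treatment. Values reflect bidirectional fitting with DMSO as baseline.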

CD40, CD40 (gene 958) = assay: BSK_SAg_CD40: BioMAP Diversity Plus: SAg Assay for CD40 Biomarker Activity (AID 2283088); settings: primary human HUVEC with PBMC; actives raise or lower the signal
How it was run: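 CD40 is measured by fluorescence ELISA in an endothelial/PBMC primary human co-culture at 24 h post-dose. Fitting is bidirectional, DMSO baseline. Parallel SRB staining (560 nm) flags cytotoxicity.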

CD69, CD69 (gene 969) = assay: BSK_SAg_CD69: BioMAP Diversity Plus: SAg Assay for CD69 Biomarker Activity (AID 2283089); settings: primary human HUVEC with PBMC; actives raise or lower the signal;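 as to AC50: cell surface CD69 protein quantified by ELISA with fluorescence detection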
How it was run: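 HUVEC co-cultured with PBMC were dosed with chemical, and CD69 was measured by ELISA with fluorescence read-out 24 h later. Bidirectional curve fitting used DMSO as negative control and activity baseline.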

[7] = read-out: Monocyte Chemoattractant Protein-1 (MCP1), CCL2 (gene 6347); assay: BSK_SAg_MCP1: BioMAP Diversity Plus: SAg Assay for Monocyte Chemoattractant Protein-1 (MCP1) Biomarker Activity (AID 2283090); settings: primary human HUVEC with PBMC; actives raise or lower the signal
How it was run: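 Values derive from bidirectional fitting of ELISA-measured MCP1 against DMSO controls. Readings were taken 24 h after dosing human vascular endothelial cells co-cultured with peripheral blood mononuclear cells under superantigen stimulation.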

[8] = read-out: E-selectin (Homo sapiens) (UniProt P16581); assay: BSK_SAg_Eselectin: BioMAP Diversity Plus: SAg Assay for Eselectin Biomarker Activity (AID 2283091); settings: primary human HUVEC with PBMC; actives raise or lower the signal
How it was run: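 Cell-surface E-selectin is read by ELISA at 24 h in the SAg co-culture of HUVEC and PBMC. Curves are fitted in both directions relative to DMSO. Parallel SRB total-protein staining tracks overt toxicity.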

[9] = read-out: Monokine induced gamma interferon (MIG), CXCL9 (gene 4283); assay: BSK_SAg_MIG: BioMAP Diversity Plus: SAg Assay for Monokine induced gamma interferon (MIG) Biomarker Activity (AID 2283092); settings: primary human HUVEC with PBMC; actives raise or lower the signal
How it was run: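 HUVEC plus human PBMC co-culture, chemicals dosed and MIG (CXCL9) quantified by ELISA at 24 h. Bidirectional curve fitting against DMSO as negative control and baseline, so both gain and loss of signal count as activity.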

[10] = BSK_SAg_PBMCCytotoxicity: PBMC Cytotoxicity Assessment in the BioMAP Diversity Plus: SAg Assay (AID 2283093); settings: primary human HUVEC with PBMC;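 also: fitted both ways against DMSO so a hit may be loss or gain of signal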;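 as to AC50: PBMC superantigen activated with SEB plus TSST-1 one hour after compound addition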
How it was run: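 PBMC viability by Alamar Blue reduction, fluorescence read at 546/580 nm after 6 h dye exposure. Cells were dosed 1 h before SEB plus TSST-1 activation (20 ng/mL final each), then held 90 h; endothelial/PBMC human co-culture.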

[11] = BSK_SAg_SRB: Viability Assessment in the BioMAP Diversity Plus: SAg Assay (AID 2283096); settings: primary human HUVEC with PBMC;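 also: cells read one day after compound addition; hits may be either gain or loss of signal compared with DMSO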
How it was run: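 Compounds were added to a human vascular co-culture of umbilical vein endothelium and PBMC. After 24 h, parallel cultures were fixed with 10% TCA, stained with 0.1% sulforhodamine B and read at 560 nm. Gain or loss of signal was fitted relative to DMSO.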

CD38, CD38 (gene 952) = assay: BSK_SAg_CD38: BioMAP Diversity Plus: SAg Assay for CD38 Biomarker Activity (AID 2283087); settings: primary human HUVEC with PBMC; actives raise or lower the signal
How it was run: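 Measures CD38 on a human endothelial/PBMC co-culture driven by SEB and TSST-1, 24 h after compound exposure, using ELISA with fluorescence detection; DMSO defines baseline for bidirectional curve fitting.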

[12] = read-out: Interleukin-8 (IL8), CXCL8 (gene 3576); assay: BSK_SAg_IL8: BioMAP Diversity Plus: SAg Assay for Interleukin-8 (IL8) Biomarker Activity (AID 2283094); settings: primary human HUVEC with PBMC; actives raise or lower the signal
How it was run: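 Primary human endothelial cells with PBMC, exposed 24 h; IL-8 determined by ELISA, analysed bidirectionally relative to DMSO.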

[13] = BSK_SAg_Proliferation: Cell Proliferation Assessment in the BioMAP Diversity Plus: SAg Assay (AID 2283095); settings: primary human HUVEC with PBMC;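 also: relative cell number as total protein by SRB absorbance in sub-confluent culture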
How it was run: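 A human primary co-culture of umbilical vein endothelium and blood mononuclear cells receives compound; relative cell number is quantified at 96 h by SRB staining and 560 nm absorbance, with DMSO-referenced bidirectional curve fitting.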

Measured: AC50

E-selectin (Homo sapiens), sequence (P16581 whole entry, looked up): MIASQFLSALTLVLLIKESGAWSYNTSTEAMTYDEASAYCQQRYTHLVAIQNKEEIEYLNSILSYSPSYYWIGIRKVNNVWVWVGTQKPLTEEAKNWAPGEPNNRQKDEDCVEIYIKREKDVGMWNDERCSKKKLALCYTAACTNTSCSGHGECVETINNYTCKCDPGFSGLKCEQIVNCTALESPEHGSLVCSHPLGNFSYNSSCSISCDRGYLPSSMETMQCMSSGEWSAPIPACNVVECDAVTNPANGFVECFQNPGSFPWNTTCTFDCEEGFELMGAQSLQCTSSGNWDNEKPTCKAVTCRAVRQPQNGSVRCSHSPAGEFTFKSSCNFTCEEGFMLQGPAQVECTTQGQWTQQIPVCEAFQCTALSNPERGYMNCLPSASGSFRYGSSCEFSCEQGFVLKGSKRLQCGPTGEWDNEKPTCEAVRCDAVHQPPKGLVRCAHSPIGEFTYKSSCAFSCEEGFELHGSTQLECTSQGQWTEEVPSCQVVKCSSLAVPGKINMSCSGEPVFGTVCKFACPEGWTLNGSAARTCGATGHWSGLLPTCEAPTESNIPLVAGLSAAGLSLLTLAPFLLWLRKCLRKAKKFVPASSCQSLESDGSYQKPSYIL
Tumor necrosis factor (Homo sapiens), sequence (P01375 whole entry, looked up): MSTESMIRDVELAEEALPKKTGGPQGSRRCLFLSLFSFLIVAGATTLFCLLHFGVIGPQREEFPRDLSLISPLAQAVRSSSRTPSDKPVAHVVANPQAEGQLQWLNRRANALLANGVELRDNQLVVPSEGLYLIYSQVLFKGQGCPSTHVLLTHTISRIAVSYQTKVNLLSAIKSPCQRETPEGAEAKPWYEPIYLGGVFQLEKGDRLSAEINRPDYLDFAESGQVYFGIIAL

OCCC(F)(F)C(F)(F)C(F)(F)C(F)(F)F
not listed: CD38, CD38 (gene 952) | [12] | [13]
inactive: all other assays above

CCCCCCOC(=O)CC(CC(=O)OCCCCCC)(OC(=O)CCC)C(=O)OCCCCCC
active: [10] 4.11 µM | [13] 9.76 µM
inactive: all other assays above

FC(F)(F)COC(OCC(F)(F)F)OCC(F)(F)F
not listed: [3] | CD38, CD38 (gene 952)
inactive: all other assays above

Cc1nccn1-c1ccc(Sc2cccc(C3(C(N)=O)CCOCC3)c2)cc1
active: [6] 6.8 µM | CD40, CD40 (gene 958) 4.56 µM | CD69, CD69 (gene 969) 6.87 µM | [7] 6.58 µM | [8] 8.95 µM | [12] 5.42 µM
not listed: [1] | CD38, CD38 (gene 952) | [13]
inactive: all other assays above

FC(F)=C(F)C(F)(F)C(F)(F)C(F)(F)C(F)(F)C(F)(F)C(F)(F)F
not listed: [3] | [12] | [13]
inactive: all other assays above

OC(CCl)CCl
not listed: [1]
inactive: all other assays above

CCCc1ccccc1
not listed: [3] | CD38, CD38 (gene 952) | [12]
inactive: all other assays above

CCc1ccc(O)c(C(C)(C)C)c1
active: [2] 25.3 µM | [5] 36.6 µM | [6] 30.5 µM | CD38, CD38 (gene 952) 26.7 µM | CD40, CD40 (gene 958) 36 µM | [7] 20 µM | [8] 29.6 µM | [10] 34.7 µM | [11] 35.8 µM
inactive: [3] | [4] | CD69, CD69 (gene 969) | [9] | [12]

CCCCC(CC)C(=O)OCCOCCOCCOC(=O)C(CC)CCCC (centres undefined)
active: [13] 24.7 µM
not listed: [1] | CD38, CD38 (gene 952) | [12]
inactive: all other assays above

From PubChem BioAssay (EPA / NIEHS)
